Test results from PubChem BioAssay (Tox21).
Records with an inconclusive call do not appear. The source made the active and inactive calls. Unless noted, the call rests on the fitted dose curve.

How the values were obtained:
[1] = qHTS assay to identify small molecule antagonists of the vitamin D receptor (VDR) signaling pathway - cell viability counter screen (AID 743225; active means well fitted curve in the direction sought with a large enough effect in the repeat runs; an effect the other way counts as inactive or inconclusive; further: on the % scale 0 is the no-effect control and ±100 the full control effect; nearly all actives have a fitted effect of over 50% in size)
How it was run: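 HEK293T VDR-bla; cpd + 1a,25-(OH)2D3 3 nM final, 16 h 37C/5% CO2; B/G FRET substrate 2 h RT; then CellTiter-Glo 30 min RT, luminescence.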

[2] = qHTS assay to identify small molecule agonists of the NFkB signaling pathway (AID 1159509; active means well fitted curve in the direction sought with a large enough effect in the signal ratio in the repeat runs, not every such curve was filed as active; the % refers to the signal ratio; further: series mostly up to about 61 µM; on the % scale 0 is the no-effect control and ±100 the full control effect)
How it was run: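 After overnight attachment, reporter cells received test compounds, DMSO or positive controls and were incubated 5 hr at 37 C. FRET substrate was then added for 1.5 hr at room temperature before dual-emission fluorescence reading.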

[3] = qHTS assay to identify small molecule agonists of the NFkB signaling pathway - cell viability counter screen (AID 1159515); further: series mostly up to about 61 µM; on the % scale 0 is the no-effect control and ±100 the full control effect; nearly all actives have a fitted effect of over 55% in size
How it was run: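 NFkB-bla ME-180 cells, 2,000/well, were plated overnight at 37 C, 5% CO2, then exposed to compounds in DMSO for 5 hr. After the bla FRET read, CellTiter-Glo was added to the same wells; luminescence was read after 30 min at room temperature.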

[4] = qHTS assay to identify small molecule agonists of the endoplasmic reticulum stress response signaling pathway (AID 1159516; active means well fitted activation curve with a large enough effect in the signal ratio in the repeat runs, not every such curve was filed as active; the % refers to the signal ratio; further: on the % scale 0 is the no-effect control and ±100 the full control effect)
How it was run: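 CellSensor ESRE-bla HeLa cells, carrying a beta-lactamase reporter driven by the ER stress response element, were plated overnight and exposed to compounds for 5 hr at 37 C. Reporter activity was read as FRET substrate fluorescence after 2 hr at room temperature.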

[5] = qHTS assay to identify small molecule agonists of the endoplasmic reticulum stress response signaling pathway - cell viability counter screen (AID 1159517); further: series mostly up to about 61 µM; on the % scale 0 is the no-effect control and ±100 the full control effect; nearly all actives have a fitted effect of over 50% in size
How it was run: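 Luminescence readout: CellTiter-Glo, 30 min RT, same wells as the ESRE-bla reporter read. HeLa ESRE-bla, 1,500 cells/well, o/n 37 C; cpd 5 hr 37 C/5% CO2.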

[6] = qHTS assay to identify small molecule antagonists of the retinoid-related orphan receptor gamma (ROR-gamma) signaling pathway - cell viability counter screen (AID 1159520; active means well fitted curve in the direction sought with a large enough effect in the repeat runs; an effect the other way counts as inactive or inconclusive; further: on the % scale 0 is the no-effect control and ±100 the full control effect; nearly all actives have a fitted effect of over 50% in size)
How it was run: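 Tet-on ROR gamma CHO cells (1,000/well) were plated 4 hr, given compounds in DMSO for 2 hr at 37 C, then induced with 1 uM final doxycycline for 16 hr. Viability was read as ATP by CellTiter-Glo luminescence after 30 min.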

[7] = target: Nuclear receptor ROR-gamma (Homo sapiens) (UniProt P51449); assay: qHTS assay to identify small molecule antagonists of the retinoid-related orphan receptor gamma (ROR-gamma) signaling pathway (AID 1159521; active means well fitted curve in the direction sought with a large enough effect in the repeat runs; an effect the other way counts as inactive or inconclusive;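 further: CHO cells with doxycycline inducible ROR-gamma driving an RORE luciferase reporter; top concentration of the series differs between compounds; on the % scale 0 is the no-effect control and ±100 the full control effect; nearly all actives have a fitted effect of over 50% in size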)
How it was run: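 Cells were plated, rested 4 h at 37 C, exposed to compounds for 2 h, then given 1 uM final doxycycline hyclate to induce RORγ expression. After 16 h, ONE-Glo luminescence from the ROR response element reporter was measured.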

[8] = qHTS assay to identify small molecule agonists of the AP-1 signaling pathway - cell viability counter screen (AID 1159525); further: nearly all actives have a fitted effect of over 55% in size
How it was run: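 ME-180 AP-1-bla, 2500 cells/well, Opti-MEM + 0.5% dialyzed FBS; overnight 37 °C; cpd 15-pt titration, 5 h 37 °C; CellTiter-Glo 30 min RT; luminescence read; normalised to TOAB and DMSO controls.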

[9] = qHTS assay to identify small molecule agonists of the AP-1 signaling pathway (AID 1159526); further: on the % scale 0 is the no-effect control and ±100 the full control effect
[10] = qHTS assay to identify small molecule agonists of the vitamin D receptor (VDR) signaling pathway - cell viability counter screen (AID 743224; active means well fitted curve in the direction sought with a large enough effect in the repeat runs; an effect the other way counts as inactive or inconclusive)
How it was run: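 VDR-bla cells were preincubated 4 h at 37C/5% CO2, then exposed to compounds for 16 h. After the 2 h room-temperature bla FRET read, CellTiter-Glo was added to the same wells and luminescence read after 30 min.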

O=Cc1ccccc1Cl
inactive: outcome [1] | outcome [2] | outcome [3] | outcome [4] | outcome [5] | outcome [6] | outcome [7] | outcome [8] | outcome [9]

CC1(C)CC(OC(=O)CCCCCCCCC(=O)OC2CC(C)(C)NC(C)(C)C2)CC(C)(C)N1
inactive: outcome [10] | outcome [1] | outcome [2] | outcome [3] | outcome [4] | outcome [5] | activity, negative = cytotoxicity [6] 1.22% [at 19 µM] | activity change, negative = inhibition [7] 5.06% [at 19 µM] | activation [9] 13.3% [at 15.8 µM]

CCC(=O)Oc1ccc2c(c1)CC[C@@H]1[C@@H]2CC[C@@]2(C)[C@H]1C[C@@H](OC(=O)CC)[C@@H]2OC(=O)CC
inactive: outcome [1] | outcome [2] | outcome [3] | outcome [4] | outcome [5] | outcome [6] | outcome [7] | outcome [8] | outcome [9]

CC(C)COC(=O)c1ccccc1
inactive: outcome [10] | outcome [2] | outcome [3] | outcome [4] | outcome [5] | outcome [6] | outcome [7] | outcome [9]

CC(C)C1OCCN1CCOC(=O)NCCCCCCNC(=O)OCCN1CCOC1C(C)C (stereo unspecified)
inactive: outcome [10] | outcome [1] | outcome [2] | outcome [3] | outcome [4] | outcome [5] | outcome [6] | outcome [7] | outcome [9]

CCNC(=O)NCc1cccc(Cl)c1
inactive: outcome [10] | outcome [1] | outcome [2] | outcome [3] | outcome [4] | outcome [5] | outcome [6] | outcome [8] | outcome [9]

CCO
inactive: outcome [10] | outcome [1] | outcome [2] | outcome [3] | outcome [4] | outcome [5] | outcome [6] | outcome [7] | outcome [9]

CCC/C=C(\C=O)CC
inactive: outcome [2] | outcome [3] | outcome [4] | outcome [5] | outcome [6] | outcome [8] | outcome [9]

CC(Oc1cc(Cl)ccc1Cl)C(=O)O (stereo unspecified)
inactive: outcome [10] | outcome [1] | outcome [2] | outcome [3] | outcome [4] | outcome [5] | outcome [6] | outcome [8] | outcome [9]

CC(C)Nc1ccccc1
inactive: outcome [10] | outcome [1] | outcome [2] | outcome [3] | outcome [4] | outcome [5] | outcome [6] | outcome [7] | outcome [9]

Cn1c(=O)c2c(ncn2CCO)n(C)c1=O
inactive: outcome [10] | outcome [1] | outcome [2] | outcome [3] | outcome [4] | outcome [5] | outcome [6] | outcome [8] | outcome [9]

O/N=C/C=N/O
inactive: outcome [10] | outcome [1] | outcome [2] | outcome [3] | outcome [4] | outcome [5] | outcome [7] | outcome [9]

CC1=C(O)C(=O)C(C)O1 (stereo unspecified)
inactive: outcome [10] | outcome [1] | outcome [2] | outcome [3] | outcome [4] | outcome [5] | outcome [6] | outcome [9]

CCCCSCCCC
inactive: outcome [10] | outcome [1] | outcome [2] | outcome [3] | outcome [4] | outcome [5] | outcome [7] | outcome [8] | outcome [9]

CC(C)C[C@@H]1[C@H](c2ccccc2)OC(=O)N1CCCN1CCCCCC1
inactive: outcome [10] | outcome [1] | outcome [2] | outcome [3] | outcome [4] | outcome [5] | outcome [6] | outcome [9]

N#CCC(=O)NN
inactive: outcome [10] | outcome [1] | outcome [2] | outcome [3] | outcome [4] | outcome [5] | outcome [7] | outcome [8] | outcome [9]

C=CCN1C[C@H](C(=O)N(CCCN(C)C)C(=O)NCC)C[C@@H]2c3cccc4[nH]cc(c34)C[C@H]21
inactive: outcome [10] | outcome [1] | outcome [2] | outcome [3] | outcome [4] | outcome [5] | outcome [7] | outcome [8] | outcome [9]

CC(=O)Nc1ccc(OC(=O)c2ccccc2OC(C)=O)cc1
inactive: outcome [10] | outcome [1] | outcome [2] | outcome [3] | outcome [4] | outcome [5] | outcome [6] | outcome [9]

CCO[Si](CC)(OCC)OCC
inactive: outcome [1] | outcome [2] | outcome [3] | outcome [4] | outcome [5] | outcome [6] | outcome [8] | outcome [9]

Cc1cccc(Cl)c1
inactive: outcome [10] | outcome [1] | outcome [2] | outcome [3] | outcome [4] | outcome [5] | outcome [6] | outcome [9]
